KDM5B inhibitor – inhibitors of human KDM5B histone demethylase. 220,000 compounds, 2.6% hits. AID 1347165. KDM5B demethylase, FDH-coupled NADH fluorescence (FDH is formaldehyde dehydrogenase). Potency, µM (top dose mostly 57.7 µM), actives largely listed as inhibitors; active = well fitted inhibition curve with a large enough effect; note: 0% is about no effect; nearly all actives have a fitted effect of over 70% in size
Target sequence (Q9UGL1 whole entry, looked up): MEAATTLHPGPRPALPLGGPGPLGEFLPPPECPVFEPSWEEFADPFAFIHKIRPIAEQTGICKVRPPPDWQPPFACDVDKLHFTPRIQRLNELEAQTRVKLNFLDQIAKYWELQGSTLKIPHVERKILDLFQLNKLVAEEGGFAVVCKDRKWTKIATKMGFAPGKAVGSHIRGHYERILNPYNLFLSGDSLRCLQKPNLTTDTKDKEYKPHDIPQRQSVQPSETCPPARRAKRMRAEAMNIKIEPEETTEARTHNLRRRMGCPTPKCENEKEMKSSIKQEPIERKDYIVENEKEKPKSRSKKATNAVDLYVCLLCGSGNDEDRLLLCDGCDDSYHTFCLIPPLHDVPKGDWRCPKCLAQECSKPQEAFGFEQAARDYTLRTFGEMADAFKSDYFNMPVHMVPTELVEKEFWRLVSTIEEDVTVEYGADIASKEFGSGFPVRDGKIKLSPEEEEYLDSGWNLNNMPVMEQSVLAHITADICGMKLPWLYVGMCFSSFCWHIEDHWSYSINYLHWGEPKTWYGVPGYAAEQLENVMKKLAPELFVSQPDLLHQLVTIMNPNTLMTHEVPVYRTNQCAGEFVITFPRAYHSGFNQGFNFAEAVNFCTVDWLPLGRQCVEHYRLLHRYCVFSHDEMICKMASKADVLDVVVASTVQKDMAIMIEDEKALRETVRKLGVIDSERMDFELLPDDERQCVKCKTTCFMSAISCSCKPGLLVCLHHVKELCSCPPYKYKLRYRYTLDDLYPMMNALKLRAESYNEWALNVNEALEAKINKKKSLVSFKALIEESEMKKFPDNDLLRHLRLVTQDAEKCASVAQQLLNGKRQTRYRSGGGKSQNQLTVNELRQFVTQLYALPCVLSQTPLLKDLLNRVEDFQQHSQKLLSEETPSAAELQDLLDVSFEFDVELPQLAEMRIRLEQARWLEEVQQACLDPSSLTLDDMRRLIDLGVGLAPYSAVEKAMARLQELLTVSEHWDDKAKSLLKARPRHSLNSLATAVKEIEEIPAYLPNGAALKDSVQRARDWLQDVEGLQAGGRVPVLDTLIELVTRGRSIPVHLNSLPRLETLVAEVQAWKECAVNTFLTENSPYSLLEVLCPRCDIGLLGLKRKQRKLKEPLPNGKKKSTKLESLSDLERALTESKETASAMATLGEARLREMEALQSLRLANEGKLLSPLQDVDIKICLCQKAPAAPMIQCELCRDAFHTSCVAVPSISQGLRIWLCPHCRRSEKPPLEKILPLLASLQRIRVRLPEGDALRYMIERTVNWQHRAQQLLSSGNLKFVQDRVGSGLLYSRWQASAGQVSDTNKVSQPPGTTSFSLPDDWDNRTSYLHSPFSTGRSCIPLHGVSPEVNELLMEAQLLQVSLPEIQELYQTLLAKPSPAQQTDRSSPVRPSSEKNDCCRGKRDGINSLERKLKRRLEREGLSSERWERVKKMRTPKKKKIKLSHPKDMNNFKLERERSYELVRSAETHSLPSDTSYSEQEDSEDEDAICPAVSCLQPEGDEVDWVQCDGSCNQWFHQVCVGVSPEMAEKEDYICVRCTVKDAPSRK
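Measured: NADH fluorescence change, 30 min, RT. System: KDM5BΔAP 200 nM final, H3K4me3 peptide, α-KG, Fe(II), ascorbate, NAD⁺ plus FDH, pH 7.5 HEPES. Compounds: titrated, 10 min pre-incubation with enzyme.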
Numbers without * were called inactive; i = inactive. The full list was thinned out, with hits kept by preference. Potency is the fitted concentration of half-maximal effect.

SMILES	KDM5B inhibitor
CSc1ccc(C2CC(=O)Nc3c2c(=O)[nH]c2ncnn32)cc1 (stereo not drawn)	i
Cc1ccsc1C(=O)NCc1ccc(Cl)cc1	i
CCCOC1CCCN(C(=O)c2cc(Cl)ccc2OC2CCN(C(C)=O)CC2)C1 (stereo not drawn)	i
CC(C)c1ccc(CC(=O)N2CCCc3ncc(C(=O)NCCOc4ccccc4)cc32)cc1	i
CCOC(=O)c1[nH]c(C)c(C(=O)OCc2ccc(C(N)=O)cc2)c1C	i
O=C(CCc1ccccc1)N1CCCC2(C1)Nc1cccnc1NC2=NC1CCCC1 (stereo not drawn)	25µM*
COC(=O)CNC(=O)N1c2ccccc2CC1c1nc(C(C)C)no1 (stereo not drawn)	i
CC1(CCCCc2ccccc2)COc2ccc(C(=O)NC3CCC(O)CC3)cc2N1 (stereo not drawn)	40µM*
COc1cc(/C=C(/C#N)c2ccccn2)ccc1OCC(F)(F)F	i
N#Cc1ccc(S(=O)(=O)N2CC[C@@H]3C(=O)NCCCCCCN(Cc4ccncc4)[C@@H]3C2)cc1	i
COc1ccccc1-c1nc2nccc(-c3cc4ccccc4o3)n2n1	25µM*
Cc1ccc(NS(=O)(=O)c2cc([N+](=O)[O-])ccc2N/N=C/c2ccc(C#N)cc2)c(C)c1	i
FC(F)(F)c1cccc(Nc2ncc(-c3cccnc3)c3c2OCC3)c1	28µM*
Cn1c(COc2cccc(C(F)(F)F)c2Cl)nnc1C1CC(N)C1 (stereo not drawn)	i
CN1CC(=O)N(c2ccccc2F)Cc2c(NCCc3ccc(Cl)cc3)ncnc21	25µM*
O=c1[nH]c(Nc2ccccc2)nc2nccc(-c3ccco3)c12	i
Nc1nc(CC(=O)N[C@H](c2ccccn2)C2CC(O)C2)cc(=O)[nH]1 (stereo partly drawn)	i
Nc1cccc(/C=C/C(=O)c2ccccc2)c1	i
O=C1[C@@H]2C[C@@H](CN2Cc2nccs2)Oc2ccccc2N1Cc1ccc(OC(F)(F)F)cc1	28µM*
CCC(C)c1ccccc1NC(=O)Cn1nc(C(=O)O)c2ccccc2c1=O (stereo not drawn)	i
N#Cc1c(SCC(=O)N2CCOCC2)nc(N2CCOCC2)c2c1CCCC2	i
COc1ccc2c(c1)c(CN1CCOCCNC(=O)CC1)cn2C(C)C	20µM*
Cc1noc(C)c1-c1cn(C)c(=O)n2cc(COc3ccc(Cl)cc3)nc12	i
Cc1cc(/C=C/C(=O)c2cccc(Cl)c2)cc(C)c1O	i
Cc1ccc(N/N=C/c2ccc(F)c(F)c2)cc1Cl	i
SMILES	KDM5B inhibitor
COc1ccc(C(CC(=O)NCc2cccnc2)Sc2n[nH]c(-c3ccc(F)cc3)n2)cc1 (stereo not drawn)	i
Cc1cccc(CN2CC(N(Cc3cccnc3)S(C)(=O)=O)C2)c1	i
CCCCC(=O)NC(NC(=O)CCCC)c1ccc(Cl)cc1	i
CS(=O)(=O)N1CCc2cc(C(=O)CSc3nnc(C4CC4)n3C3CC3)ccc21	i
Cc1cc(C(=O)NCCC(c2ccccc2)c2ccccc2)c2ccccc2n1	i
CCC(C)(C)NC(=O)/C=C/c1cccc(C#N)c1	i
Cn1nc(C(=O)Nc2ccnn2Cc2ccc(Cl)cc2)c2ccccc2c1=O	i
COc1ccc(N2C(=O)CN(C3CCCC3)[C@H]3CS(=O)(=O)C[C@H]32)cc1	i
O=C(Cc1cccs1)NCC12CC3CC(CC(C3)C1)C2	i
O=C(O)CCCOc1ccc2c(c1)CCC(=O)N2	i
N#CC1=C(n2cccc2)N(c2ccc(Br)cn2)C2=C(C(=O)CCC2)C1c1cccc(C(F)(F)F)c1 (stereo not drawn)	i
CC(NC(=O)CCNC(=O)c1ccc(F)cc1Cl)c1ccc(Cl)c(Cl)c1 (stereo not drawn)	i
COc1ccc(C(=O)N2CCCn3cc(-c4ccccc4F)nc32)cn1	i
O=C(NCc1ccc2c(c1)OCO2)C1CCN(c2cc(C(F)(F)F)ncn2)CC1	i
CC(C)Oc1cccc2c1c(NC(=O)C1CCOCC1)nn2C	i
Cc1cccc(-c2ccc3c(c2)C(=O)N2CC[C@H](NC(=O)CCC(=O)O)[C@H]2C(=O)N3)c1C	i
O=C(COc1cc(O)c2c(=O)cc(-c3ccccc3)oc2c1)N1CCCCC1	i
COc1ccc(-c2ccc3nnc(CNC(=O)c4ccc(F)c(Cl)c4)n3n2)cc1	28µM*
O=C(C1CCN(c2cnn(CC3CC3)c(=O)c2)C1)N1CCc2ccccc2C1 (stereo not drawn)	i
CCn1nc(C)cc1C(=O)N1CCCC(N(C)CCc2ccc(OC)c(OC)c2)C1 (stereo not drawn)	i
C[C@@H]1C(=O)O[C@H]2[C@H]1CC[C@@]1(C)Cc3sc(Nc4cccnc4)nc3[C@@H](C)[C@H]21	i
CCCC(=O)NC1CCN(c2cnn(CC3CC3)c(=O)c2)CC1	i
Cc1cc2cc(C(=O)N3C[C@H]4CC=CC[C@H]4C3)ccc2o1	i
COC(=O)c1c(SCC(=O)Nc2ccc(Cl)cc2F)nc(=O)[nH]c1C	i
Cn1cnc2cc(Nc3ccc(Cl)cc3F)cc(C(=O)NCc3cccnc3)c21	35µM*
SMILES	KDM5B inhibitor
CN1CC(=O)N(c2ccccc2F)Cc2c1ncnc2N1CCOCC1	i
CCc1ccc(C(=O)NCc2ccc(N3CCN(C)CC3)nc2)s1	i
CC(NC(=O)CCCc1c[nH]c2ccccc12)c1cccc(F)c1 (stereo not drawn)	i
N#Cc1cccc(CN2CCC[C@H]2c2nc(-c3cncnc3N)no2)c1	i
Fc1ccc(-c2nnc3ccc(NCCc4ccccc4)nn23)nc1	i
COCc1ccc2c(c1)c(OC(C)(C)C(=O)Nc1ccn(C)n1)nn2Cc1cccc(OC)c1	i
C[C@H](C(=O)NCCN1CCOCC1)C1CC[C@@]2(C)Cc3sc(-c4ccccc4)nc3[C@@H](C)[C@@H]2[C@H]1O (stereo partly drawn)	25µM*
CC(C)CNC(=O)CSc1ncc(-c2ccc(F)cc2)o1	i
Cc1cc(-c2ccc(S(=O)(=O)Nc3cccc(Cl)c3C)s2)on1	i
COc1cccc(NCc2cc(=O)n3[nH]c(-c4ccc(C)cc4)nc3n2)c1	i
COc1ccccc1Nc1ncc2c(n1)CN(C(=O)c1cccc(N(C)C)c1)CCN2	i
Cc1ccc(C(N)=O)c(OCc2coc(-c3ccc(F)cc3)n2)c1	i
COCCN(Cc1ccccn1)C(=O)c1ccc2c(c1)ncn2C	i
Cc1cc(N2CCC(c3nccn3Cc3ccccn3)CC2)nc2ccccc12	32µM*
CCCCc1ccc(C(=O)COC(=O)c2cc(S(C)(=O)=O)ccc2C)cc1	i
Cc1ccc(Cl)cc1N1CCN(C(=O)CNC(=O)NCc2ccc(F)cc2)CC1	i
COCCCNC(=O)C1(CCO)CCN(Cc2ccccc2)C1 (stereo not drawn)	i
O=C1NC2(CCCN(Cc3ccc(C(F)(F)F)cc3)C2)COc2ccccc21 (stereo not drawn)	25µM*
O=C(NCc1ccc2c(c1)OCO2)c1nc(-c2cc(Cl)cc(Cl)c2)c2ccccn12	14µM*
Cc1ccc(OCCC2CCN(C(=O)Cc3c[nH]c4ccccc34)C2)cc1 (stereo not drawn)	i
CC(=O)Nc1ccc(NC(=O)C(C)n2nnc(-c3ccc(C(C)C)cc3)n2)cc1 (stereo not drawn)	i
CC1=C[C@@H](CNC(=O)C2CCCCC2)[C@H](C(C)C)C[C@H]1CC(=O)N1CCN(c2ccccn2)CC1	35µM*
